# Bioassay records (PubChem)
# Compounds with a hit are over-represented: about 4.4% of the library has one in this group of screens.
# TRHR enhancer-1: qHTS for Small Molecule Agonists and Allosteric Enhancers of Human TRH Receptor: Primary Screen for Enhancers; AID 493056, 2011; TRHR cells, fluo-8 calcium fluorescence, EC20 TRH enhancement; hit rate 0.66% among 360,000; enhancement, % at 2 µM; in the data active = enhancement above about 30%; also: 0% is about no effect
#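 Enhancer read-out: after compound pinning and an initial kinetic agonist-mode read, an EC20 of TRH (10 nM final) was injected and fluo-8 calcium signal (Ex 480/Em 530) followed at 1 s/cycle for 100 cycles in TRHR-expressing cells.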
# TRHR agonist-1: qHTS for Small Molecule Agonists and Allosteric Enhancers of Human TRH Receptor: Primary Screen for Agonists; hit rate 0.18% among 360,000; activation, % at 2 µM; Thyrotropin-releasing hormone receptor (Homo sapiens), P34981; TRHR cells, calcium flux fluo-8, FDSS agonist mode; in the data active = activation above about 30%; also: 0% is about no effect
#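 Fluo-8-loaded TRHR cells; 10 s baseline, compound added, kinetic Ca2+ fluorescence read 1/s, agonist mode.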
# D1 agonist: Allosteric Agonists of the Human D1 Dopamine Receptor: qHTS | D(1A) dopamine receptor (Homo sapiens), P21728 | HEK293 T-REx D1 cells, calcium flux, agonist mode | activation, % at 2 µM | hit rate 1% among 360,000 | AID 504660, 2011; in the data active = activation above about 30%; also: 0% is about no effect
#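 Tetracycline-induced HEK293 TREx D1 cells, force-coupled to calcium signalling, were dye-loaded with a no-wash calcium kit. Compound was pin-added after a 10 s baseline. Fluorescence was read kinetically at 1 cycle/s for 180 s, with calcium rises flagged as agonism.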
# D1 antag: Antagonist of Human D 1 Dopamine Receptor: qHTS. hit rate 3.2% among 360,000. HEK293 TREx D1 cells, calcium flux, dopamine EC80; hits give low values. D(1A) dopamine receptor (Homo sapiens), P21728. activity change, negative = inhibition, % at 10 µM; in the data active = activity change below about -30%; also: % is scaled to controls: 0 for no effect and ±100 for the full control effect
#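 Compound effects on dopamine-evoked calcium signalling were measured in tetracycline-induced HEK293 Trex D1 cells. Dopamine at EC80 followed a 180 s compound pre-read, and fluorescence was tracked kinetically for 180 s more.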
# USP1-UAF1 inh: Inhibitors of USP1/UAF1: Primary Screen | Potency, µM (top dose mostly 57.1 µM), inactives show top-dose activity change, negative = inhibition, most hits filed as inhibitors | recombinant USP1/UAF1, Ub-Rhodamine cleavage fluorescence | Ubiquitin carboxyl-terminal hydrolase 1 (Homo sapiens), O94782 | hit rate 0.23% among 390,000 | AID 743255, 2014; also: potency is read from the fitted curve at half-maximal effect; % is scaled to controls: 0 for no effect and ±100 for the full control effect; nearly all actives have a fitted effect of over 60% in size
# Target sequence (O94782 whole entry, looked up): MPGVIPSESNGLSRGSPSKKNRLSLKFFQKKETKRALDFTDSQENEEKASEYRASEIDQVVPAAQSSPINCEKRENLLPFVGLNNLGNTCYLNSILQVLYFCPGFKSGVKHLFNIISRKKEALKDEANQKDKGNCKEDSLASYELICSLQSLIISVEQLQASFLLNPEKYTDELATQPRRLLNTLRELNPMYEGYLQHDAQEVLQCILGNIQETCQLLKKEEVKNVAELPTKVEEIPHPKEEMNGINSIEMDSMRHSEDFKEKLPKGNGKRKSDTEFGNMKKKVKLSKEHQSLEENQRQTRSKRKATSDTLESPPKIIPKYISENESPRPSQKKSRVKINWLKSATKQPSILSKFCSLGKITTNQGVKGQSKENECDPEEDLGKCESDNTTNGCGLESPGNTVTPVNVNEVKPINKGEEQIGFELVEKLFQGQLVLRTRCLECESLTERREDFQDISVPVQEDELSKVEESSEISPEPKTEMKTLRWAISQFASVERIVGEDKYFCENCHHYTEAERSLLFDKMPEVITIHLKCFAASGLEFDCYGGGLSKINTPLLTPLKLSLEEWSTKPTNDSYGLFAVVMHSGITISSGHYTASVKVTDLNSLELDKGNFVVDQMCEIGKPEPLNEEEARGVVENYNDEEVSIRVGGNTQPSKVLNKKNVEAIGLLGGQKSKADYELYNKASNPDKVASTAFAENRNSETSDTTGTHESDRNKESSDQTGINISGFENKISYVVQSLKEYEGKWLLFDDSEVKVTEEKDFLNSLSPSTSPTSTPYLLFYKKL
#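 USP1/UAF1 complex at 1 nM was preincubated with compound for 15 min at room temperature, then Ub-Rho substrate (150nM final) was added. Fluorescence (480/540 nm) was read kinetically, 6 reads every 60 seconds.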
# D1 PAM: Potentiators of Human D1 Dopamine Receptor: qHTS | D(1A) dopamine receptor (Homo sapiens), P21728 | HEK293 TREx D1 cells, calcium flux, dopamine EC20 potentiation | potentiation, % at 10 µM | hit rate 0.036% among 360,000 | AID 504651, 2011; in the data active = potentiation above about 30%; also: 0% is about no effect
# TRHR enhancer-2: qHTS for Small Molecule Agonists and Allosteric Enhancers of Human TRH Receptor: Confirmation Screen for Enhancers | 970 tested, under 10 active | activity change, negative = inhibition, % at 46.1 µM | TRH receptor cell assay, enhancer confirmation qHTS | shares compounds with TRHR enhancer-1;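 also: compound effect scored on response to added TRH at EC20 of 10 nM; 0% is about no effect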
# TRHR agonist-2: qHTS for Small Molecule Agonists and Allosteric Enhancers of Human TRH Receptor: Confirmation Screen for Agonists; shares compounds with TRHR enhancer-1; TRHR-expressing cells, agonist activation read-out; Potency, µM (highest dose often 46.1 µM), inactives show at the highest dose activation, most hits filed as activators; hit rate 8% among 970; AID 493078, 2011; also: potency is read from the fitted curve at half-maximal effect; 0% is about no effect; nearly all actives have a fitted effect of over 75% in size
# Numbers without * were called inactive; ? = inconclusive; · = no result shown. Unless noted, calls follow the shape of the dose curve; as a rule, active = well fitted curve in the direction sought with a large enough effect; inconclusive = small, poorly fitted or top-dose-only effect, or another doubt; inactive = no such curve, though single readings can be large; an effect the other way counts as inactive or inconclusive.
SMILES,TRHR enhancer-1,TRHR agonist-1,D1 agonist,D1 antag,USP1-UAF1 inh,D1 PAM,TRHR enhancer-2,TRHR agonist-2
C=CCC(CC)C(=O)NC(=O)N1CCCc2ccccc21 (configuration not stated),42.1*,-0.4,2.6,-7.2,-25.2%,-1.2,-4.6,0.4%
CN(C)/C=C/c1onc(-c2c(Cl)cccc2Cl)c1C#N,43.6*,0.0,3.5,15.6,-22.5%,-4.3,3.8,?
OCCC1CN(Cc2ccc3nsnc3c2)CCN1CCc1ccccc1 (configuration not stated),44.7*,-0.1,2.8,-6.2,-4.2%,-4.2,-5.0,1.0%
CCCCSc1nc2sc3c(c2c(=O)n1-c1ccccc1)CCN(C)C3,13.5,0.3,2.2,11.7,-15.6%,8.6,·,·
COC(=O)c1[nH]c2ccccc2c1NS(=O)(=O)c1ccc(F)c(C)c1,44.5*,-0.2,0.8,-47.9*,-2.8%,-7.3,-8.3,-0.4%
COc1ccc(Nc2nc(N)c([N+](=O)[O-])c(N3CCN(C)CC3)n2)cc1,45.9*,-0.5,0.6,-12.3,-8.8%,-1.2,0.6,1.1%
COc1cccc(NC(=O)CN(c2ccc(C)cc2)S(=O)(=O)c2c(C)nn(C)c2C)c1,-0.3,33.4*,3.9,16.2,-5.6%,10.8,-3.2,7.3%
Cn1c(=O)[nH]c2cc(-c3noc(-c4ccc(C#N)cc4)n3)ccc21,-1.5,0.2,1.6,-8.1,-15.2%,-0.1,·,·
CCOC(=O)c1c(NC(=O)/C=C/c2ccc(OCC)cc2)sc2c1CCCC2,1.1,0.3,2.1,-10.3,-27.3%,3.7,·,·
COc1ccc(N2C(=O)C(CN3CCN(C)CC3)C2c2ccccc2)cc1 (configuration not stated),67.4*,1.4,0.6,-3.4,-4.3%,0.7,5.7,4.1%
Cc1cccc(C)c1OCC(=O)Nc1nc(-c2ccc(Br)cc2)ns1,-4.6,-0.3,-0.2,-14.9,-4.0%,1.9,·,·
COc1ccc(Cl)cc1S(=O)(=O)NC(C)C(=O)NCCCn1ccnc1 (configuration not stated),66.9*,0.7,6.8,-8.8,-4.2%,1.2,-1.8,-0.6%
CCn1cc(C(=O)NCc2ccccc2Cl)c(=O)c2cc(S(=O)(=O)N3CCc4ccccc4C3)ccc21,-0.5,0.5,0.6,8.7,-28.5%,1.1,·,·
Cc1cccc(CNc2ncnc3ccc(-c4ccc5c(ccn5C)c4)cc23)c1,2.7,-0.3,0.4,-10.9,·,0.2,·,·
CC(C)N(C(=O)Cn1cc(S(=O)(=O)Cc2ccc(Br)cc2)c2ccccc21)C(C)C,-1.7,0.7,1.0,-2.3,8.7%,-6.3,·,·
COc1cc(/C=C2\SC(=N)N(c3ccc4c(c3)OCO4)C2=O)cc(OC)c1O,5.3,44.6*,16.2,-5.2,-23.2%,-4.1,1.1,?
O=C(Nc1cccc2ncccc12)c1ccc(Cl)cc1,59.6*,0.1,2.9,0.4,-23.1%,4.3,2.1,-0.5%
O=C(CCc1cn(Cc2ccccc2Cl)c2ccccc12)NC1CCCCC1,-7.8,-0.2,2.0,-10.7,?,-0.4,·,·
CN(C)C(=O)c1ccc(NS(=O)(=O)c2ccc3c(c2)OCCO3)cc1,65.6*,0.2,2.2,-13.8,-17.6%,-6.2,-0.8,-0.3%
